Screening results from PubChem BioAssay.
Only some compounds are listed: those with a hit (about 3.5% of all), similar ones and a draw of the others.
TEAD-YAP inh: TEAD-YAP interaction inhibition | HEK-TIYL cells, TEAD-Gal4/YAP UAS-luciferase luminescence | inhibition, % at 9.12 µM | actives 1.4% (n = 640,000); in the data active = inhibition above about 32%;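 also: 0% = median of test compound wells and 100% = reference inhibitor wells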
GPR151 activ: activates the human receptor GPR151. Q8TDV0. PathHunter beta-arrestin GPR151 cells, luminescence. activation, % at 11.2 µM. actives 1% (n = 650,000). AID 1508602; in the data active = activation above about 4.9%;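 also: 0% = median of compound wells and 100% = cells with positive control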
FBW7 activator: activators of human E3 ligase FBW7; AlphaScreen FBW7–phospho-cyclin E peptide binding, activator screen; AID 1259310; Q969H0; normalized activity (activation), % at 26.1 µM; actives 0.13% (n = 650,000); in the data active = normalized activity above about 1.9%;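 also: purified mutant Fbw7 with reduced substrate affinity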
MITF primary: inhibitors of human MITF; AlphaScreen MITF homodimerization, bead proximity signal; inhibition, % at 2.6 µM; actives 0.91% (n = 650,000); AID 1259374; in the data active = inhibition above about 50%;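 also: 0% = vehicle wells with protein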
GPR151 confirm: confirmation of human GPR151 activators; shares compounds with GPR151 activ; GPR151 PathHunter beta-arrestin cells, luminescence, 90 min; % of EA-reagent control over plate median; activation, % at 11.2 µM; 6,700 tested, under 10 active;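 active = mean percent activation across replicates above the confirmation screen cutoff of 4.91%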
GPR119 ag: GPR119 activation, counter-screen for GPR151 activators; shares compounds with GPR151 activ; GPR119 PathHunter beta-arrestin cells, luminescence, 90 min; 0 = compound-well median, 100 = enzyme-acceptor control; activation, % at 11.2 µM; actives 0.3% (n = 6,700); AID 1508611;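 active = mean percent activation in the counterscreen above 29.09%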;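 also: counterscreen on off-target GPR119 to flag nonselective hits from the GPR151 activator screen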
Target sequence (Q8TDV5 whole entry, looked up): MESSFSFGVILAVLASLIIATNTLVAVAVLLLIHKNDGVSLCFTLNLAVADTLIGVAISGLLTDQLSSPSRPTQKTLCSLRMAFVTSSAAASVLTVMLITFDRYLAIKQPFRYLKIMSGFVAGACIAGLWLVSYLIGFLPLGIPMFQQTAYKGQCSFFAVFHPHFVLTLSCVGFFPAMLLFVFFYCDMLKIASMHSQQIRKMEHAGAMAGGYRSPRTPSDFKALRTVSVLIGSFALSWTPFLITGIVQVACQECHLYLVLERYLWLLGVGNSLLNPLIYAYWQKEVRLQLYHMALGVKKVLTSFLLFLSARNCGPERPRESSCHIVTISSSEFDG
Starred values were filed as active, the others as inactive; nt = no result given; ! = not confirmed by another sample.

SMILES	TEAD-YAP inh	GPR151 activ	FBW7 activator	MITF primary	GPR151 confirm	GPR119 ag
O=CN1CCN(C(=O)COc2ccc(Br)cc2)CC1	1	1	0	-10	nt	nt
CCOc1ccc(C(=O)Nc2c3c(nn2-c2ccc([N+](=O)[O-])cc2)CS(=O)(=O)C3)cc1OCC	2	2	0	1	nt	nt
COc1ccc(CCN(C)C2CCCN(Cc3ccoc3)C2)cc1OC (configuration not stated)	11	0	0	11	nt	nt
CCOC(=O)CSc1nc2cc(C(=O)NC3CCCCC3)ccc2c(=O)n1CCc1ccccc1	13	5.1*	0	17	0	-1
Cc1ccccc1OCC(=O)NN1CC(O)=C(c2nc(-c3ccc(F)cc3)cs2)C1=N	7	5.6*	0	0	1	0
CC(C)CCN1CCNC(=O)C1CC(=O)N(C)CCc1cnn(C)c1 (configuration not stated)	-3	5.6*	0	18	0	6
CC(C)(C)c1ccc(C(=O)NCCN=C2NS(=O)(=O)c3ccccc32)cc1	-7	1	0	-6	nt	nt
COc1cccc(NC(=O)NNC(=O)c2cc3occc3[nH]2)c1	0	5.0*	0	9	0	9
COc1ccc(OC)c(N=c2ssnc2Cl)c1	-3	6.0*	0	8	0	-5
CCOc1ccc2[nH]c(=O)c(CN(Cc3ccc(OC)cc3)C(=O)N(C)C)cc2c1	4	8.3*	0	1	0	15
CC1=C(C(=O)OCCOc2ccccc2)C(c2cccc(O)c2)C2=C(CC(c3ccccc3)CC2=O)N1 (configuration not stated)	6	14*	2	8	0	8
CC1(C)CC(NC(=O)C(=O)NCc2ccc(Cl)cc2)CC(C)(C)N1	-2	0	0	0	nt	nt
Cc1cc(N2CCCCC2)nc2ccc(NC(=O)c3cccc([N+](=O)[O-])c3)cc12	7	17*	0	2	1	10
CCCNC(=O)c1csc(Nc2ccccc2)n1	0	4	0	7	nt	nt
Cc1ccsc1CN1CCC2(CC1)CC2C(=O)N(C)Cc1cscn1 (configuration not stated)	1	5.2*	0	-1	0	-1
COC1OC(=O)C(Cl)=C1Nc1ccc(O)cc1 (configuration not stated)	8	2	0	9	nt	nt
COc1cccc2cc(C(=O)Nc3ccc(C)cc3)/c(=N/c3sc4c(c3C#N)CCCC4)oc12	-16	-1	0	-4	nt	nt
Cc1cc(N2C(=O)C3C4CC(c5ccccc5)C(C4)C3C2=O)no1 (configuration not stated)	1	11*	0	-1	1	-4
O=C1Nc2ccc3ccccc3c2C(c2ccccc2)N1 (configuration not stated)	16	9.1*	1	1	-1	-13
CN(Cc1ccn[nH]1)C(=O)c1cccc(OC2CCN(C(=O)C3CC3)CC2)c1	2	4.9*	0	5	-1	-22
C(=C\c1ccccc1)/CNCCc1nc(-c2ccccc2)c2cnccn12	-3	0	-1	-15	nt	nt
O=C(N/N=C/c1ccccc1Br)c1cc(Br)ccc1O	-23	-1	0	4	nt	nt
CCOC(=O)c1c(NC(=O)CSc2n[nH]c(N)n2)sc(C(C)=O)c1C	-4	13*	0	6	0	-3
COc1cc(N=Cc2c(O)n(-c3ccccc3F)c(=S)[nH]c2=O)cc(OC)c1	10	5.4*	0	2	-1	-5
O=[N+]([O-])c1ccc(N2CCN(Cc3ccccc3[N+](=O)[O-])CC2)cc1	27	1	-1	9	nt	nt
SMILES	TEAD-YAP inh	GPR151 activ	FBW7 activator	MITF primary	GPR151 confirm	GPR119 ag
O=C(CNC(=O)c1cc(N2CCOCC2)ccn1)Nc1ccc(F)c(F)c1F	-3	5.0*	0	11	-1	-2
O=C(Nc1ccc([N+](=O)[O-])cn1)C1CCCCC1	-4	9.2*	0	12	-1	-10
CCOC(=O)c1ccc(NC(=S)Nc2ccccn2)cc1	-43	5.0*!	0	16	1	15
CCOC(=O)C1(C)C=C(Nc2cccc([N+](=O)[O-])c2)C(=O)N1c1cccc([N+](=O)[O-])c1 (configuration not stated)	-5	0	0	-4	nt	nt
NNC(=O)C(Cc1ccccc1)NC(=O)OCc1ccccc1 (configuration not stated)	8	1	0	6	nt	nt
O=c1cc(-c2cccs2)oc2ccc(O)cc12	-12	-3	-1	7	nt	nt
Ic1cccc(-c2nc(-c3ccccn3)no2)c1	10	-2	0	-4	nt	nt
